Results filed as inconclusive are left out. Calls of active or inactive are those of the source. Calls come from the whole dose curve; as a rule, active = well fitted curve in the direction sought with a large enough effect; inconclusive = small, poorly fitted or top-dose-only effect, or another doubt; inactive = no such curve, though single readings can be large; an effect the other way counts as inactive or inconclusive.
Assays:
[1] = Cellular Toxicity (caspase-3) Mesangial (AID 660); settings: mesangial cells, normalized: DMSO 0%, 100 µM tamoxifen 100%; at 91.7 µM (top of the series);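 note: combined caspase 3 and 7 activity read by Caspase-Glo luminescence; cells exposed to compound for 16 h before the caspase read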
Procedure, shortened: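 Seed cells derived from normal human renal glomeruli, incubate 5 h, add compounds across concentrations and incubate 16 h at 37 °C. Caspase 3/7 activation is then quantified by luciferase light, with AC50 derived by Hill modeling.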

[2] = Cellular Toxicity (caspase-3) SK-N-SH (AID 661);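 note: 0% = DMSO basal and 100% = 10 µM staurosporine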
Procedure, shortened: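 Cells were seeded and incubated 5 hr at 37 °C, dosed with compound over a concentration range for 16 hr, then given Caspase-Glo 3/7 reagent for 1 hr at room temperature before luminescence reading.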

[3] = Cellular Toxicity (caspase-3) H-4-II-E (AID 663); settings: H-4-II-E rat hepatoma, scaled: DMSO 0%, 100 µM tamoxifen 100%; at 92.2 µM (top of the series);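 note: cells exposed to compound for 16 hr before readout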
Procedure, shortened: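 Caspase 3/7 activation measured in H-4-II-E cells in complete culture medium after 16 hr treatment at 37 °C, using luciferase-coupled substrate readout; AC50 values come from Hill-equation fits of normalized concentration-response data.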

[4] = Cellular Toxicity (caspase-3) Hek293 (AID 664); settings: HEK293 caspase-3 activation, DMSO = 0%, 100 µM tamoxifen = 100%; at 92.2 µM (top of the series);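 note: cells exposed to compound for 16 h at 37 °C before readout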
Procedure, shortened: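 qHTS, HEK293 (human embryonic kidney), 16 h cpd exposure in complete medium. Caspase-3/7 activation = luminescence increase; normalized to DMSO/100 uM tamoxifen; Hill-fit AC50.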

[5] = Cellular Toxicity (caspase-3) N2a (AID 665);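 note: compound exposure lasted 16 h at 37 °C before readout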
Procedure, shortened: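 Caspase-3/7 activation, measured as increased luminescence from aminoluciferin release, is quantified in mouse N2a cells exposed to compounds for 16 h. Values are normalized to DMSO and 10 uM staurosporine, with AC50 derived by Hill modelling.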

[6] = Cellular Toxicity (caspase-3) NIH 3T3 (AID 666);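 note: caspase signal read after 16 h compound exposure; 0% = DMSO basal and 100% = 100 µM tamoxifen stimulation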
Procedure, shortened: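 Cells were plated at 1000 per well and incubated 5 hr at 37°C, then compound was added for 16 hr. Caspase-Glo 3/7 reagent followed for 20 min at room temperature before luminescence was read.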

[7] = Cellular Toxicity (caspase-3) Renal Proximal Tubule (AID 667); settings: Potency: caspase-3 activation;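 note: cells exposed to compound for 16 hours at 37 °C before detection; 0% = DMSO basal and 100% = 10 µM staurosporine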
Procedure, shortened: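 AC50 derived by standard Hill fit of concentration-response data, normalized between DMSO basal and 10 uM staurosporine as 100% stimulation. Cells: primary rat kidney proximal tubule, 16 h treatment at 37 °C.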

[8] = molecular target: Cytochrome P450 3A4 (Homo sapiens) (UniProt P08684); experiment: qHTS Assay for Inhibitors and Substrates of Cytochrome P450 3A4 (AID 884); note: % is set by controls: 0 for no effect and ±100 for the full control effect; nearly all actives have a fitted effect of over 50% in size
Chain of Cytochrome P450 3A4 (Homo sapiens) (P08684 whole entry, looked up): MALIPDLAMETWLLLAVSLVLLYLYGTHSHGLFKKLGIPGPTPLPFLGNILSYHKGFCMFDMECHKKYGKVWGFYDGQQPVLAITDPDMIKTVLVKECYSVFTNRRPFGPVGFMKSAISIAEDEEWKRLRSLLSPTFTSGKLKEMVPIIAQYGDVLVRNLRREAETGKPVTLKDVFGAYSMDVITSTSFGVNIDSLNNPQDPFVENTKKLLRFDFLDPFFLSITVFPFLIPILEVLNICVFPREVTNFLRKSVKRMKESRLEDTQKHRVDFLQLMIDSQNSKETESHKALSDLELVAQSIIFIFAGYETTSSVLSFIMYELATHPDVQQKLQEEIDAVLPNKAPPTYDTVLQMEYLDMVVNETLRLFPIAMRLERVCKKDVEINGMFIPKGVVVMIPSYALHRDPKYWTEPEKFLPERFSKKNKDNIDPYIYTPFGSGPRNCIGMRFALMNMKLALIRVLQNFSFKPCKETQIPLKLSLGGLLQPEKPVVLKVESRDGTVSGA
Procedure, shortened: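 Luminescent readout of luciferin produced by CYP3A4 (20 nM) dealkylation of Luciferin-PPXE, 25 uM (its KM). NADPH-driven reaction ran 60 min at RT after 10 min compound preincubation; data scaled to 57 uM ketoconazole as 100% inhibition.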

[9] = Cell Viability - LYMP2-001 (AID 921);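 note: cells exposed to compound for 24 h at 37 °C; 0% = DMSO only and full inhibition = tetraoctylammonium bromide control wells; nearly all actives have a fitted effect of over 70% in size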
Procedure, shortened: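 Steps: seed 2500 lymphoblastoid cells/well; 5 hr, 37 C; add compound; 24 hr, 37 C; CellTiter-Glo reagent, 30 min room temperature; read luminescence. Concentration-response modeled by Hill equation for AC50.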

[10] = MultiTox-Fluor Cytotoxicity Assay - LYMP1-001 - Live Cells (AID 947);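 note: 0% = DMSO only and full inhibition = tetraoctylammonium bromide control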
[11] = MultiTox-Fluor Cytotoxicity Assay - LYMP1-002 - Live Cells (AID 955); note: % is set by controls: 0 for no effect and ±100 for the full control effect
Procedure, shortened: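 Cells were seeded at 2500 per well and incubated 5 hr. Compounds were then added for 16 hr at 37 C, followed by MultiTox-Fluor reagent for 60 min at room temperature and fluorescence reading of viable-cell protease signal.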

[12] = MultiTox-Fluor Cytotoxicity Assay - LYMP1-002 - Dead Cells (AID 960); note: nearly all actives have a fitted effect of over 60% in size
Procedure, shortened: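 Cells were plated, rested 5 hr, then treated with compound dilution series for 16 hr at 37 C. After adding substrate reagent and 60 min at room temperature, dead-cell protease fluorescence gave concentration-response curves fitted by the Hill equation.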

[13] = MultiTox-Fluor Cytotoxicity Assay - LYMP1-003 - Dead Cells (AID 961); note: nearly all actives have a fitted effect of over 70% in size
Procedure, shortened: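 LYMP1-003 lymphoblastoid, 2500 cells/well, 5 hr settle then 16 hr cpd at 37 C; MultiTox-Fluor reagent 60 min RT; Ex/Em 485/520 dead-cell signal; norm. DMSO = 0%, 15 uM tetraoctylammonium bromide = 100%; Hill AC50.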

[14] = MultiTox-Fluor Cytotoxicity Assay - LYMP1-003 - Live Cells (AID 962);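 note: cells exposed to compound for 16 hours at 37 °C; 0% = DMSO only and full loss = 92 µM tetraoctylammonium bromide; cytotoxic hits lower the live-cell protease signal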
Procedure, shortened: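 Acute cytotoxicity is scored as a drop in live-cell protease activity in human lymphoblastoid LYMP1-003 cells after 16 hr compound exposure at 37 C. AC50 values come from Hill-equation modelling of concentration-response data.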

[15] = Cell Viability - LYMP1-003 - Assay at 24 hr (AID 963);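 note: plate controls were DMSO only for no effect and tetraoctylammonium bromide positive control for full effect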
Procedure, shortened: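 Cytotoxicity is scored as a concentration-dependent fall in ATP-linked luciferase signal in human lymphoblastoid LYMP1-003 cells treated 24 hr at 37 C in complete culture medium.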

[16] = Cell Viability - LYMP1-003 - Assay at 40 hr (AID 964); note: % is set by controls: 0 for no effect and ±100 for the full control effect; nearly all actives have a fitted effect of over 60% in size
Procedure, shortened: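 Luminescent ATP signal (CellTiter-Glo) served as the viability read-out after 40 hr compound treatment of human lymphoblastoid LYMP1-003 cells at 37 C. Decreases in ATP were fitted with the Hill equation to give AC50.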

[17] = Cell Viability - LYMP2-003 (AID 965);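 note: cells exposed to compounds for 24 h before reading; 0% = DMSO only and full effect = 92 µM tetraoctylammonium bromide; nearly all actives have a fitted effect of over 50% in size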
Procedure, shortened: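 Seed 2500 lymphoblastoid cells/well; incubate 5 hr, 37 C; add compounds; incubate 24 hr, 37 C; add CellTiter-Glo, 30 min RT; read luminescence. AC50 from Hill fit.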

[18] = molecular target: Cytochrome P450 3A4 (Homo sapiens) (UniProt P08684); experiment: qHTS Assay for Activators of Cytochrome P450 3A4 (AID 885); note: nearly all actives have a fitted effect of over 65% in size
Procedure, shortened: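 Activators are scored by enhanced luminescence from CYP3A4 conversion of luciferin-PPXE (25uM, equal to KM) to luciferin, after 60 min at RT with an NADPH-regenerating system.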

[19] = Cell Viability - LYMP1-002 - Assay at 16 hr (AID 948);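 note: 0% = DMSO alone and full effect = 92 µM tetraoctylammonium bromide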
Procedure, shortened: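 Seed 2500 LYMP1-002 cells per well in complete medium and hold 5 hr at 37 C. Add compound across a concentration series and incubate 16 hr at 37 C. Add CellTiter-Glo, wait 30 min at room temperature, read luminescence.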

[20] = MultiTox-Fluor Cytotoxicity Assay - LYMP1-001 - Dead Cells (AID 946)
Procedure, shortened: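 Seed 2500 LYMP1-001 cells/well, incubate 5 hr at 37 C; add compound, 16 hr at 37 C; add MultiTox-Fluor reagent, 60 min RT; read dead-cell fluorescence Ex/Em=485/520. Normalize to DMSO and 15 uM tetraoctylammonium bromide.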

COC(=O)CS
inactive: caspase-3 activation [1] -1.25% | outcome [2] | caspase-3 activation [3] 0.405% | caspase-3 activation [4] -1.02% | outcome [5] | outcome [6] | Potency [7] | Potency [8] | Potency [9] | outcome [10] | outcome [11] | outcome [12] | Potency [13] | Potency [14] | Potency [15] | Potency [16] | Potency [17]

S=C([S-])NCCNC(=S)[S-].[Zn+2]
inactive: caspase-3 activation [1] -0.549% | outcome [2] | caspase-3 activation [3] -1.93% | caspase-3 activation [4] 3% | outcome [5] | outcome [6] | Potency [7] | outcome [18] | Potency [9] | outcome [19] | outcome [11] | outcome [12] | Potency [13] | Potency [14] | Potency [15] | Potency [16] | Potency [17]

O=C1OC(=O)c2c(Br)c(Br)c(Br)c(Br)c21
inactive: caspase-3 activation [1] 0.186% | outcome [2] | caspase-3 activation [3] 0.557% | caspase-3 activation [4] 1.35% | outcome [5] | outcome [6] | Potency [7] | Potency [8] | outcome [20] | outcome [19] | outcome [11] | outcome [12] | Potency [14] | Potency [15] | Potency [17]

O=Cc1ccccc1Cl
inactive: caspase-3 activation [1] -0.514% | outcome [2] | caspase-3 activation [3] 2.39% | caspase-3 activation [4] 2.31% | outcome [5] | outcome [6] | Potency [7] | Potency [8] | outcome [20] | outcome [10] | outcome [19] | outcome [11] | outcome [12] | Potency [13] | Potency [14] | Potency [15] | Potency [16] | Potency [17]

Cc1cc([N+](=O)[O-])ccc1N
inactive: caspase-3 activation [1] 0.789% | outcome [2] | caspase-3 activation [3] -0.2% | caspase-3 activation [4] -2.55% | outcome [5] | outcome [6] | Potency [7] | Potency [9] | outcome [20] | outcome [19] | outcome [11] | Potency [13] | Potency [14] | Potency [15] | Potency [16] | Potency [17]

C=CCOC(=O)CCCCCCCC
inactive: caspase-3 activation [1] 0.626% | outcome [2] | caspase-3 activation [3] -0.694% | caspase-3 activation [4] 1.74% | outcome [5] | outcome [6] | Potency [7] | Potency [8] | Potency [9] | outcome [19] | outcome [11] | outcome [12] | Potency [13] | Potency [14] | Potency [15]

Cc1ccc(Cl)cc1N
inactive: caspase-3 activation [1] -0.617% | outcome [2] | caspase-3 activation [3] -0.363% | caspase-3 activation [4] -3.36% | outcome [5] | outcome [6] | Potency [7] | outcome [18] | Potency [9] | outcome [20] | outcome [10] | outcome [11] | outcome [12] | Potency [13] | Potency [14] | Potency [15] | Potency [16] | Potency [17]

c1ccc2c(c1)ccc1ncccc12
inactive: caspase-3 activation [1] -0.196% | outcome [2] | caspase-3 activation [3] 0.297% | caspase-3 activation [4] 1.59% | outcome [5] | outcome [6] | Potency [7] | Potency [9] | outcome [20] | outcome [10] | outcome [19] | outcome [11] | Potency [15] | Potency [16] | Potency [17]

CCOc1cc(OCC)c(C(C)=O)cc1OCC
inactive: caspase-3 activation [1] -0.248% | outcome [2] | caspase-3 activation [3] 0.345% | caspase-3 activation [4] -0.553% | outcome [5] | outcome [6] | Potency [7] | outcome [18] | Potency [9] | outcome [20] | outcome [10] | outcome [19] | Potency [13] | Potency [14] | Potency [15] | Potency [16] | Potency [17]

C/C(C=O)=C/c1ccccc1
inactive: caspase-3 activation [1] -0.174% | outcome [2] | caspase-3 activation [3] -1.36% | caspase-3 activation [4] 0.188% | outcome [5] | outcome [6] | Potency [7] | Potency [8] | outcome [10] | outcome [19] | outcome [11] | outcome [12] | Potency [13] | Potency [14] | Potency [15] | Potency [16] | Potency [17]

Cc1cc(C2(c3cc(C)c(O)cc3C)OS(=O)(=O)c3ccccc32)c(C)cc1O
inactive: caspase-3 activation [1] -0.0933% | outcome [2] | caspase-3 activation [3] 2.61% | caspase-3 activation [4] 4.58% | outcome [5] | outcome [6] | Potency [7] | outcome [18] | Potency [9] | outcome [20] | outcome [10] | outcome [19] | outcome [11] | Potency [13] | Potency [14] | Potency [15] | Potency [17]

Cc1ccc(CO)cc1
inactive: caspase-3 activation [1] -1.48% | outcome [2] | caspase-3 activation [3] 0.0936% | caspase-3 activation [4] 0.73% | outcome [5] | outcome [6] | Potency [7] | Potency [8] | Potency [9] | outcome [19] | outcome [11] | outcome [12] | Potency [13] | Potency [14] | Potency [15] | Potency [16] | Potency [17]

O=C(O)c1ccc(CO)o1
inactive: caspase-3 activation [1] -0.701% | outcome [2] | caspase-3 activation [3] 0.706% | caspase-3 activation [4] -0.635% | outcome [5] | outcome [6] | Potency [7] | Potency [8] | outcome [20] | outcome [10] | outcome [19] | outcome [11] | outcome [12] | Potency [13] | Potency [14] | Potency [15] | Potency [16] | Potency [17]

COc1cccc(N)c1
inactive: caspase-3 activation [1] 2% | outcome [2] | caspase-3 activation [3] 4.32% | caspase-3 activation [4] 7.74% | outcome [5] | outcome [6] | Potency [7] | outcome [18] | Potency [9] | outcome [20] | outcome [10] | outcome [19] | outcome [11] | outcome [12] | Potency [13] | Potency [14] | Potency [15] | Potency [16] | Potency [17]

C[C@@H]1O[C@@H](O[C@@H]2[C@@H](O)[C@H](OCCc3ccc(O)c(O)c3)O[C@H](CO[C@@H]3O[C@H](CO)[C@@H](O)[C@H](O)[C@H]3O)[C@H]2OC(=O)/C=C/c2ccc(O)c(O)c2)[C@H](O)[C@H](O)[C@H]1O
inactive: caspase-3 activation [1] -1.14% | outcome [2] | caspase-3 activation [3] -0.514% | caspase-3 activation [4] -1.55% | outcome [5] | outcome [6] | Potency [7] | outcome [18] | Potency [9] | outcome [20] | outcome [19] | outcome [11] | outcome [12] | Potency [13] | Potency [14] | Potency [15] | Potency [17]

From PubChem BioAssay (NCATS)
